From PubChem BioAssay (NCI) come the findings set out here.

This is part of a sample that, as a whole, favours compounds with a hit. Of some 83,000 tested, about 20% had one in any assay.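 A percent growth of 40 corresponds to 60% growth inhibition; 0 means no net growth; -100 means all cells died. Active threshold: below 10.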 Unmarked numbers belong to inactive results. The source made the active and inactive calls.

Among the test systems are SR leukemia; RPMI-8226 leukemia; OVCAR-8 ovarian; OVCAR-5 ovarian; OVCAR-4 ovarian; SK-OV-3 ovarian; IGROV1 ovarian; OVCAR-3 ovarian; HS 578T breast; NCI/ADR-RES ovarian; T-47D breast; BT-549 breast; MDA-MB-435 melanoma; SW-620 colon; MCF7 breast; HCT-116 colon; KM12 colon; HCC-2998 colon.
Holding throughout (assay): NCI-60 one-dose screen, 48 h (100 = growth as untreated, 0 = no growth, -100 = all killed)
Common to all, as to details: 10 µM

As for `FC(F)(F)c1ccc(-c2cnc(Cl)nc2NCc2cc(C(F)(F)F)cc(C(F)(F)F)c2)cc1`, the growth in the assay with SR leukemia was 26.2%; in the assay on RPMI-8226 leukemia, 0.828% (active); in the assay with OVCAR-8 ovarian, 15.6%; with OVCAR-5 ovarian, 35.2%; in the assay with OVCAR-4 ovarian it was 19.5%; in the assay on SK-OV-3 ovarian it was 43.4%. The growth with IGROV1 ovarian was 45.5%; in the assay on OVCAR-3 ovarian it was 3.89% (active); in the assay on HS 578T breast it was 26.8%; in the assay with NCI/ADR-RES ovarian, 12.5%; in the assay with T-47D breast, 10.5%; in the assay on BT-549 breast, 26.2%. For the same molecule, the growth was 14.3% with MDA-MB-435 melanoma; 17.5% in the assay with SW-620 colon; 4.38% (active) in the assay on MCF7 breast; 4.49% (active) with HCT-116 colon; 13.1% with KM12 colon.

Consider `Cc1cc(O)c(C2=NN(c3ccc(S(N)(=O)=O)cc3)C(c3ccc(N(C)C)cc3)C2)c(C)c1Cl` (centres undefined), for which the growth in the assay with SR leukemia is 25.5%; with RPMI-8226 leukemia it was -22.2% (active); in the assay on OVCAR-8 ovarian it was 75.2%; in the assay on OVCAR-5 ovarian, 96.8%; in the assay with OVCAR-4 ovarian, 58.8%; with SK-OV-3 ovarian it was 106%. The growth is 34.1% in the assay with IGROV1 ovarian; 80.3% in the assay on OVCAR-3 ovarian; 82.5% with HS 578T breast; 85.6% in the assay on NCI/ADR-RES ovarian; 37% with T-47D breast; 95.7% with BT-549 breast. The growth in the assay with MDA-MB-435 melanoma is 69.3%; with SW-620 colon it was 72.2%; with HCT-116 colon, 41.1%; in the assay on HCC-2998 colon, 94.1%; in the assay on KM12 colon it was 62.4%.

Take `O=C(OCC1OC(n2cc(C(F)(F)F)c(=O)[nH]c2=O)CC1OC(=O)c1ccc([N+](=O)[O-])cc1)c1ccc([N+](=O)[O-])cc1` (centres undefined): the growth with SR leukemia is 60.4%; in the assay with RPMI-8226 leukemia, 71.9%; in the assay on OVCAR-8 ovarian, 66.8%; in the assay on OVCAR-5 ovarian, 82.9%; in the assay on OVCAR-4 ovarian it was 88.2%; with SK-OV-3 ovarian, 63.1%. For the same molecule, the growth in the assay with IGROV1 ovarian is 82.3%; in the assay on OVCAR-3 ovarian, 74.1%; in the assay on HS 578T breast it was 88.5%; with NCI/ADR-RES ovarian it was 88.7%; in the assay with T-47D breast, 74.4%; in the assay on BT-549 breast, 60.1%. Further, the growth in the assay with MDA-MB-435 melanoma was 50.6%; in the assay on SW-620 colon, 65.6%; in the assay on MCF7 breast it was 33.6%; in the assay with HCT-116 colon it was 72.7%; in the assay with HCC-2998 colon it was 51.5%; in the assay on KM12 colon, 72.2%.

On to `CCOc1nc(-c2ccccc2)cc2c(O)c(C(=O)NC(C)C)[nH]c(=O)c12`, for which the growth is 94% with SR leukemia; 40.1% with RPMI-8226 leukemia; 103% in the assay on OVCAR-8 ovarian; 114% in the assay on OVCAR-5 ovarian; 118% with OVCAR-4 ovarian; 98.6% in the assay with SK-OV-3 ovarian. The growth in the assay on IGROV1 ovarian is 65.4%; in the assay with OVCAR-3 ovarian, 100%; in the assay with HS 578T breast, 82.5%; with NCI/ADR-RES ovarian, 96.8%; in the assay with T-47D breast, 97.3%; in the assay with BT-549 breast, 147%. Also, the growth was 105% with MDA-MB-435 melanoma; 96.1% in the assay on SW-620 colon; 98.9% in the assay on MCF7 breast; 101% with HCT-116 colon; 106% with KM12 colon.

Take `COc1ccc(NC(=O)CCn2cnc3c(cc(-c4ccccc4)n3-c3ccccc3)c2=O)cc1`: the growth is 95.7% in the assay on SR leukemia; 93.4% with RPMI-8226 leukemia; 102% with OVCAR-8 ovarian; 94.7% in the assay with OVCAR-5 ovarian; 72.1% with OVCAR-4 ovarian; 58.1% in the assay with SK-OV-3 ovarian. Also, the growth in the assay with IGROV1 ovarian is 78.9%; in the assay on OVCAR-3 ovarian, 98%; in the assay with HS 578T breast, 46%; in the assay with NCI/ADR-RES ovarian, 63%; with T-47D breast, 90.8%; in the assay on BT-549 breast, 92.2%. Also, the growth in the assay on MDA-MB-435 melanoma is 96%; in the assay with MCF7 breast, 83.3%; in the assay with HCT-116 colon it was 91.4%; with HCC-2998 colon it was 96.3%; with KM12 colon it was 110%.

Regarding `CCc1c(C(=O)NCc2c(O)ccc3cccc(O)c23)[nH]c(C)c1C(C)=O`, the growth in the assay on SR leukemia was 30.5%; in the assay on RPMI-8226 leukemia, 15.3%; in the assay with OVCAR-8 ovarian, 38.4%; with OVCAR-5 ovarian, 90.4%; with OVCAR-4 ovarian, 27.6%; with SK-OV-3 ovarian it was 62.2%. Also, the growth is 12.6% in the assay with OVCAR-3 ovarian; 35% in the assay with HS 578T breast; 29.2% with NCI/ADR-RES ovarian; 9.15% (active) with T-47D breast; 34.5% with BT-549 breast; 35.1% with MDA-MB-435 melanoma. Further, the growth in the assay on SW-620 colon is 68.7%; in the assay with MCF7 breast, 11.6%; in the assay with HCT-116 colon it was 42.3%; with HCC-2998 colon, 47.9%; with KM12 colon, 31.2%.

Consider `Cc1ccc(/C(CS(=O)(=O)c2ccc(C)cc2)=N\O)cc1`, for which the growth in the assay with SR leukemia is 83.7%; in the assay on RPMI-8226 leukemia, 96.6%; in the assay on OVCAR-8 ovarian, 97.2%; in the assay with OVCAR-5 ovarian, 90.9%; in the assay on OVCAR-4 ovarian it was 96.1%; with SK-OV-3 ovarian it was 112%. In addition, the growth is 102% in the assay on IGROV1 ovarian; 118% in the assay on OVCAR-3 ovarian; 113% with HS 578T breast; 106% in the assay on NCI/ADR-RES ovarian; 103% in the assay on T-47D breast; 89% in the assay with MDA-MB-435 melanoma. Besides, the growth is 106% in the assay on SW-620 colon; 91.3% in the assay with MCF7 breast; 103% in the assay on HCT-116 colon; 103% in the assay with HCC-2998 colon; 115% in the assay on KM12 colon.

Turning to `Cc1ccccc1C1=N[C@@H](Cc2ccccc2)C(=O)c2c(nc3ccccn23)N1`, the growth is 122% in the assay with SR leukemia; 98.4% with RPMI-8226 leukemia; 92.8% in the assay on OVCAR-8 ovarian; 101% in the assay with OVCAR-5 ovarian; 98.7% in the assay with OVCAR-4 ovarian; 111% in the assay on SK-OV-3 ovarian. Besides, the growth in the assay with IGROV1 ovarian was 108%; in the assay with OVCAR-3 ovarian it was 108%; in the assay with HS 578T breast it was 102%; in the assay on NCI/ADR-RES ovarian, 95.6%; in the assay with T-47D breast, 104%; in the assay on BT-549 breast, 96.9%. Besides, the growth in the assay on MDA-MB-435 melanoma is 98.8%; in the assay on SW-620 colon, 103%; in the assay on HCT-116 colon, 86.9%; in the assay with HCC-2998 colon, 99.9%; in the assay with KM12 colon it was 108%.

`O=S(=O)(NC1c2ccccc2Oc2ccccc21)c1ccccc1`: the growth in the assay with SR leukemia is 58.3%; in the assay with RPMI-8226 leukemia it was 94.1%; in the assay with OVCAR-8 ovarian, 88.8%; in the assay on OVCAR-5 ovarian, 101%; in the assay on OVCAR-4 ovarian, 88.6%; in the assay on SK-OV-3 ovarian it was 99.6%. Further, the growth was 97.3% in the assay with IGROV1 ovarian; 97.6% in the assay on OVCAR-3 ovarian; 90.9% in the assay with NCI/ADR-RES ovarian; 82.3% in the assay on T-47D breast; 91.6% in the assay with BT-549 breast; 107% in the assay on MDA-MB-435 melanoma. The growth with SW-620 colon was 97%; with MCF7 breast, 91.5%; in the assay with HCT-116 colon, 84.9%; with HCC-2998 colon it was 103%; with KM12 colon it was 104%.
